Assay results: article PMC5540273 (PLoS ONE, 2017)
Like-named read-outs stand apart in the source and are kept apart here.

Tests used:
Details in all cases: n = 1
[1] = test system: ROCK1
[2] = test system: ROCK2
[3] = test system: ROS1
[4] = test system: RPS6KA4(Kin.Dom.1-N-terminal)
[5] = test system: RPS6KA4(Kin.Dom.2-C-terminal)
[6] = test system: RPS6KA5(Kin.Dom.1-N-terminal)
[7] = test system: RPS6KA5(Kin.Dom.2-C-terminal)
[8] = test system: T1, RSK1(Kin.Dom.1-N-terminal)
T1 construct: gene RPS6KA1

[9] = test system: T2, RSK1(Kin.Dom.2-C-terminal)
T2 construct: gene RPS6KA1

[10] = test system: T3, RSK2(Kin.Dom.1-N-terminal)
T3 construct: gene RPS6KA3

[11] = concentration: 1 μM, replicates: in singlicate
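Also: KINOMEscan kinase panel screen.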

Row | Compound | %Inh [1, 11] [%] | %Inh [2, 11] [%] | %Inh [3, 11] [%] | %Inh [4, 11] [%] | %Inh [5, 11] [%] | %Inh [6, 11] [%] | %Inh [7, 11] [%] | %Inh [8, 11] [%] | %Inh [9, 11] [%] | %Inh [10, 11] [%] | %Inh ([1]; 1 µM) [%] | %Inh ([2]; 1 µM) [%] | %Inh ([3]; 1 µM) [%] | %Inh ([4]; 1 µM) [%] | %Inh ([5]; 1 µM) [%] | %Inh ([6]; 1 µM) [%] | %Inh ([7]; 1 µM) [%] | %Inh ([8]; 1 µM) [%] | %Inh ([9]; 1 µM) [%] | %Inh ([10]; 1 µM) [%]
1 | Clc1cc(Cl)cc(Nc2ccnc(Nc3cc(Cl)cc(Cl)c3)n2)c1 [GSK175726] | 4 | 0 | 37 | 0 | 0 | 8 | 9 | 1 | 26 | 0 |  |  |  |  |  |  |  |  |  | 
2 | CC(C)(C)c1ccc(C(=O)Nc2cn3cc(Cl)ccc3n2)cc1 | 0 | 0 | 0 | 7 | 5 | 0 | 0 | 0 | 20 | 26 |  |  |  |  |  |  |  |  |  | 
3 | O=C(Nc1ccccc1)Nc1cccc(Oc2ccc3nccn3n2)c1 | 0 | 0 | 0 | 43 | 0 | 0 | 0 | 0 | 0 | 0 |  |  |  |  |  |  |  |  |  | 
4 | Cl.NC(=O)c1cccc(Nc2nccc(Nc3ccc(Oc4cccc(Cl)c4)c(Cl)c3)n2)c1 [GW659008] | 0 | 0 | 0 | 0 | 0 | 5 | 11 | 0 | 0 | 8 |  |  |  |  |  |  |  |  |  | 
5 | Cc1cccc(-c2nc(Nc3ccc4[nH]ncc4c3)c3ccccc3n2)n1 [GW857175] | 29 | 52 | 17 | 0 | 33 | 0 | 5 | 15 | 50 | 18 |  |  |  |  |  |  |  |  |  | 
6 | COC(=O)c1c(-c2ccccc2)c2cc(OC)ccc2c(=O)n1Cc1ccccc1 | 0 | 0 | 0 | 0 | 4 | 15 | 0 | 11 | 18 | 0 |  |  |  |  |  |  |  |  |  | 
7 | COc1ccc(CNC(=O)NC2CCN(c3ccnc(Nc4cc(OC)c(OC)c(OC)c4)n3)C2)cc1 (stereo not drawn) [GSK1379748] | 20 | 31 | 29 | 0 | 0 | 0 | 21 | 0 | 1 | 3 |  |  |  |  |  |  |  |  |  | 
8 | Nc1ncnc2[nH]c(-c3ccccc3)nc12 [AH5015] | 11 | 14 | 0 | 15 | 0 | 5 | 0 | 15 | 0 | 15 |  |  |  |  |  |  |  |  |  | 
9 | Cc1ccc(NC(=O)Nc2cccc(C(F)(F)F)c2)cc1 [GSK955403] |  |  |  |  |  |  |  |  |  |  | 0 | 0 | 0 | 0 | 1 | 3 | 6 | 1 | 6 | 0
10 | COc1ccc(Nc2nccc(NCCNC(=O)Nc3ccccc3F)n2)cc1 [GSK1379901] | 30 | 44 | 24 | 14 | 0 | 14 | 27 | 16 | 0 | 1 |  |  |  |  |  |  |  |  |  | 
11 | COc1cccc(-c2cc(-c3c[nH]nc3-c3ccccn3)ccn2)c1 [GW680338] | 0 | 0 | 0 | 18 | 0 | 0 | 7 | 0 | 9 | 0 |  |  |  |  |  |  |  |  |  | 
12 | CN(C)CCN(C)C(=O)c1cc(-c2ccncc2)c(-c2ccc(Cl)c(O)c2)o1.Cl.Cl [SB-710397] | 26 | 17 | 0 | 13 | 0 | 10 | 2 | 25 | 25 | 8 |  |  |  |  |  |  |  |  |  | 
13 | O=C(Nc1n[nH]c2nc(-c3nccs3)c(Br)cc12)C1CCCC1 [SB-742609] | 10 | 0 | 0 | 7 | 0 | 0 | 0 | 14 | 0 | 11 |  |  |  |  |  |  |  |  |  | 
14 | O=S(=O)(c1ccc(-c2ccnc3[nH]ccc23)cc1)N1CCCC1 [GSK846226] | 81 | 82 | 12 | 5 | 56 | 8 | 76 | 8 | 54 | 18 |  |  |  |  |  |  |  |  |  | 
15 | Fc1cc(Cl)ccc1Nc1ccnc2cc(I)ccc12 [GW551191] | 2 | 17 | 0 | 10 | 0 | 13 | 0 | 8 | 50 | 11 |  |  |  |  |  |  |  |  |  | 
16 | Cn1ccc2ncnc(Oc3ccc(NC(=O)Nc4ccccc4)cc3)c21 | 0 | 24 | 15 | 21 | 0 | 0 | 2 | 0 | 0 | 0 |  |  |  |  |  |  |  |  |  | 
17 | Cc1cccc(-c2cc(Nc3ccncc3)c3ccccc3n2)n1 [GSK223675] | 0 | 0 | 0 | 0 | 0 | 5 | 100 | 30 | 35 | 0 |  |  |  |  |  |  |  |  |  | 
18 | CN1C(=O)C(Nc2ccc(Cl)c(C(=O)O)c2)=C(c2ccc(Cl)cc2)C1=O [SB-404290] | 5 | 0 | 18 | 0 | 2 | 0 | 0 | 0 | 12 | 28 |  |  |  |  |  |  |  |  |  | 
